Data: the antibiotic and cytotoxicity screens of Wong et al. (2023)
In all, about 39,000 compounds went through this assay and about 3,300 (8.5%) were called active. The entries come from a sample that favours actives as a whole.

tested on: HepG2; experiment: cytotoxicity call (relative viability < 0.9); conditions: 10 µM

| SMILES | cytotoxicity call |
| --- | --- |
| COc1ccc(cc1)CN1C[C@]2(CCN(CC2)C(=O)Nc2cccc(c2)F)c2c([nH]c3cc(ccc23)OC)[C@@H]1CO | inactive |
| C=CCNC(=O)[C@@H]1[C@H]2C(=O)O[C@H](c3ccccc3)[C@H](c3ccccc3)N2[C@H](c2ccccc2OCCO)[C@@]12C(=O)Nc1ccc(C#CC3=CCCCC3)cc12 | inactive |
| COc1ccc(NC(=O)Nc2ccc3c(c2)C(=O)N([C@H](C)CO)C[C@H](C)[C@@H](CN(C)Cc2ccc(C(F)(F)F)cc2)OCCCC[C@H](C)O3)cc1 | inactive |
| COc1ccccc1S(=O)(=O)N(C)C[C@H]1Oc2ncc(Br)cc2C(=O)N([C@@H](C)CO)C[C@H]1C | inactive |
| CN1CCN(C(=O)C[C@@H]2CC[C@H]3[C@@H](COC[C@@H](O)CN3Cc3ccc(Oc4ccccc4)cc3)O2)CC1 | inactive |
| CC(=O)c1ccccc1OC[C@@H](O)CN(CCO)CCO | inactive |
| C[C@@H]1CN([C@H](C)CO)C(=O)c2cc(NS(=O)(=O)c3ccccc3)ccc2O[C@@H](C)CCCCO[C@H]1CN(C)S(=O)(=O)c1ccc(Cl)cc1 | active |
| COCC(=O)N1CC[C@]2(CC(C(=O)NCc3cnc(C)cn3)=NO2)C1 | inactive |
| C[C@@H]1CCCCO[C@H](CN(C)C(=O)Nc2cccc3ccccc23)[C@H](C)CN([C@H](C)CO)C(=O)c2cc(NC(=O)Cc3ccccc3)ccc2O1 | active |
| Cc1noc(C)c1NC(=O)Nc1ccc2c(c1)CC(=O)N([C@H](C)CO)C[C@@H](C)[C@H](CN(C)Cc1ccc(-c3ccccc3)cc1)O2 | inactive |
| COc1ccc(-c2cc(=O)c3c(O)c(OC)c(OC)c(OC)c3o2)cc1OC | active |
| COc1ccccc1C#Cc1cnc2c(c1)C(=O)N([C@@H](C)CO)C[C@@H](C)[C@@H](CN(C)S(=O)(=O)c1cn(C)cn1)O2 | inactive |
| COCCN1C[C@H]2CN(Cc3nccn3C)C[C@H]2C1=O | inactive |
| COc1ccccc1CNC(=O)C[C@H]1C[C@H]2c3cc(NS(=O)(=O)c4ccc(F)cc4)ccc3O[C@H]2[C@@H](CO)O1 | inactive |
| O=C(NCCCN1CCOCC1)[C@H]1[C@H](CO)[C@H]2Cn3c(cccc3=O)[C@@H]1N2C(=O)C1CCCC1 | inactive |
| C[C@H](CO)N1C[C@H](C)[C@@H](CN(C)Cc2ccc(-c3ccccc3)cc2)Oc2ccc(NC(=O)Nc3ccc(F)cc3)cc2C1=O | inactive |
| C[C@@H]1CN([C@H](C)CO)C(=O)c2cccc(NC(=O)c3cnccn3)c2O[C@H]1CN(C)Cc1ccncc1 | inactive |
| CC[C@@]1(O)C[C@H](O[C@H]2C[C@H](N(C)C)[C@H](O[C@H]3C[C@H](O)[C@H](O[C@H]4CCC(=O)[C@H](C)O4)[C@H](C)O3)[C@H](C)O2)c2c(cc3c(c2O)C(=O)c2c(O)cccc2C3=O)[C@H]1C(=O)OC | active |
| CC1(C)CCC2=C(O1)C(=O)c1ccccc1C2=O [alpha-LAPACHONE ] | inactive |
| C[C@@H]1CCCCO[C@H](CN(C)C(=O)C2CCCCC2)[C@H](C)CN([C@@H](C)CO)C(=O)c2cc(NC(=O)NC3CCCCC3)ccc2O1 | active |

| SMILES | cytotoxicity call |
| --- | --- |
| C[C@H]1CN([C@@H](C)CO)S(=O)(=O)c2ccc(C#Cc3cccnc3)cc2O[C@H]1CN(C)CC1CCOCC1 | inactive |
| Cc1ccc(NC(=O)[C@@H]2[C@@H]3CC/C=C\CC/C=C/CC[C@@H]32)cc1C | inactive |
| COc1ccc(NC(=O)N(C)C[C@@H]2Oc3ncc(C#CCN(C)C)cc3C(=O)N([C@@H](C)CO)C[C@@H]2C)cc1 | inactive |
| C[C@@H]1CCCCO[C@H](CN(C)Cc2ccccc2)[C@H](C)CN([C@@H](C)CO)C(=O)c2cc(NC(=O)CCC(F)(F)F)ccc2O1 | inactive |
| C[C@H]1CN([C@@H](C)CO)C(=O)c2cc(NS(=O)(=O)c3ccc(Cl)cc3)ccc2O[C@H]1CN(C)Cc1ccc(C(F)(F)F)cc1 | inactive |
| C[C@H](CO)N1C[C@H](C)[C@@H](CN(C)Cc2ccc(-c3ccccc3)cc2)Oc2ccc(NC(=O)c3ccncc3)cc2CC1=O | inactive |
| CCCNC(=O)c1cc2c(c(-c3cccc(-c4cccc(OC)c4)c3)n1)[C@H](CCO)N([S@@](=O)C(C)(C)C)C2 | inactive |
| O=C(C[C@@H]1CC[C@@H]2[C@H](COC[C@@H](O)CN2C(=O)c2ccc3c(c2)OCO3)O1)NCCN1CCCCC1 | inactive |
| O=c1c(O)c(-c2ccccc2)oc2cc(O)ccc12 | inactive |
| CN(C)c1ncnc2c1ncn2[C@H]1O[C@@H](CO)[C@@H](N)[C@@H]1O | active |
| C[C@H]1CN([C@@H](C)CO)C(=O)c2cc(C#Cc3ccccc3F)cnc2O[C@@H]1CN(C)S(=O)(=O)c1ccccc1 | inactive |
| CC(C)NC(=O)Nc1ccc2c(c1)C(=O)N([C@@H](C)CO)C[C@H](C)[C@H](CN(C)C(=O)Nc1ccc3c(c1)OCO3)O2 | inactive |
| CC(C)NC(=O)N(C)C[C@H]1Oc2ccc(NC(=O)CCC(F)(F)F)cc2CC(=O)N([C@H](C)CO)C[C@@H]1C | inactive |
| C[C@@H]1CCCCO[C@@H](CN(C)C(=O)NC2CCCCC2)[C@H](C)CN([C@H](C)CO)C(=O)c2cc(NS(=O)(=O)c3ccc(F)cc3)ccc2O1 | inactive |
| C[C@@H]1CN([C@H](C)CO)C(=O)c2cccc(NC(=O)Nc3ccc(C(F)(F)F)cc3)c2O[C@H]1CN(C)C(=O)NC1CCCCC1 | active |
| C[C@@H]1CN([C@H](C)CO)C(=O)c2cc(NC(=O)CCC(F)(F)F)ccc2O[C@@H](C)CCCCO[C@H]1CN(C)S(=O)(=O)c1ccc(Cl)cc1 | active |
| C[C@H]1COC(=O)[C@@H](Cc2ccc(F)cc2)CCC=CC[C@@H](CC(=O)N[C@@H](CO)Cc2ccccc2)C(=O)N1 | inactive |
| COc1cccc(-c2cccc(-c3nc(C(=O)NCC(F)(F)F)cc4c3[C@@H](CCO)N([S@](=O)C(C)(C)C)C4)c2)c1 | inactive |
| COc1ccc(CN(C)C[C@H]2OCCCC[C@@H](C)Oc3ccc(NC(=O)NC4CCCCC4)cc3C(=O)N([C@@H](C)CO)C[C@H]2C)cc1 | inactive |
| C[C@@H]1CN([C@H](C)CO)C(=O)c2cc(NC(=O)NC3CCCCC3)ccc2O[C@@H](C)CCCCO[C@@H]1CN(C)Cc1ccc2c(c1)OCO2 | active |

| SMILES | cytotoxicity call |
| --- | --- |
| C[C@@H]1CCCCO[C@@H](CN(C)C(=O)c2ccncc2)[C@@H](C)CN([C@H](C)CO)C(=O)c2cc(NC(=O)NC3CCCCC3)ccc2O1 | inactive |
| CC(C)NC(=O)Nc1ccc2c(c1)C(=O)N([C@@H](C)CO)C[C@@H](C)[C@@H](CN(C)Cc1ccccc1)OCCCC[C@@H](C)O2 | inactive |
| C[C@@H]1CN([C@H](C)CO)C(=O)Cc2cc(NC(=O)Nc3cccc4ccccc34)ccc2O[C@H]1CN(C)CC1CCCCC1 | inactive |
| C/C=C/c1ccc([C@@H]2[C@H](CO)N(S(=O)(=O)CC)C23CN(C(=O)CN(C)C)C3)cc1 | inactive |
| O=C(C[C@@H]1CC[C@@H]2[C@H](COC[C@@H](O)CN2S(=O)(=O)c2ccccc2)O1)N1CCc2ccccc2C1 | inactive |
| COc1ccc(C=Cc2cc(O)cc(O[C@@H]3O[C@H](CO)[C@@H](O)[C@H](O)[C@H]3O)c2)cc1 | inactive |
| C[C@@H]1CN([C@H](C)CO)C(=O)c2cc(NC(=O)Nc3ccccc3)ccc2O[C@@H]1CN(C)S(=O)(=O)c1cn(C)cn1 | inactive |
| COCC(=O)N1C[C@@H](C)[C@@H](OC)CN(C)C(=O)c2ccc(NC(=O)c3cc(C)on3)cc2OC[C@@H]1C | inactive |
| O=c1nc2[nH][nH]cc-2c(=O)[nH]1 | inactive |
| CO[C@@H]1CN(C)C(=O)c2ccc(NS(=O)(=O)CC(F)(F)F)cc2OC[C@@H](C)N(Cc2nccs2)C[C@H]1C | inactive |
| COC(=O)c1c(CC[C@@H](CO)NC(=O)N2CCC[C@H]2Cn2cc(-c3ccccn3)nn2)oc(C(C)=O)c1C(=O)OC | inactive |
| Cc1cc(C(=O)Nc2cccc3c2O[C@H](CN(C)C(=O)NC2CCCCC2)[C@@H](C)CN([C@@H](C)CO)C3=O)n(C)n1 | inactive |
| C[C@@H]1CN([C@H](C)CO)C(=O)c2cccc(NC(=O)CCCCCC(=O)Nc3ccccc3N)c2O[C@@H]1CN(C)CC1CCCCC1 | inactive |
| COc1ccc(S(=O)(=O)N(C)C[C@@H]2Oc3ccc(NC(=O)CCCN(C)C)cc3CC(=O)N([C@H](C)CO)C[C@@H]2C)cc1 | inactive |
| CC(C)NC(=O)Nc1ccc2c(c1)C(=O)N([C@@H](C)CO)C[C@H](C)[C@@H](CN(C)Cc1ccc(C(F)(F)F)cc1)OCCCC[C@H](C)O2 | active |
| C[C@H](CO)N1C[C@H](C)[C@H](CN(C)Cc2ccc(Cl)c(Cl)c2)OCCCC[C@H](C)Oc2ccc(NC(=O)Nc3ccc(C(F)(F)F)cc3)cc2C1=O | active |
| C[C@H]1[C@H]2[C@H](Cc3ccccc3)NC(=O)[C@]23C(=O)N[C@H](Cc2ccccc2)C(=O)N2CCC[C@H]2C(=O)NC/C=C\C/C=C/[C@@H]3[C@@H]2O[C@]12C | inactive |
| COc1ccc(CN(C)C[C@H]2OCCCC[C@H](C)Oc3ccc(NC(=O)Nc4ccc(OC)cc4)cc3C(=O)N([C@H](C)CO)C[C@H]2C)cc1 | active |
| Cc1ccc(S(=O)(=O)N(C)C[C@H]2Oc3ccc(NS(=O)(=O)c4ccc(F)cc4)cc3CC(=O)N([C@@H](C)CO)C[C@@H]2C)cc1 | active |
